The values that follow come from PubChem BioAssay (NCATS).

The target in test [1] is Rap guanine nucleotide exchange factor 3 (Homo sapiens) (UniProt O95398). In words: Confirmatory qHTS for agonist of cAMP-regulated guanine nucleotide exchange factor 3 (EPAC1) (AID 1645881).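 For activation: EPAC1 catalysed release of BODIPY-GDP from Rap1B seen as fluorescence loss; 100% = effect of cAMP agonist control.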 Note: nearly all actives have a fitted effect of over 75% in size. Note: potency is the fitted concentration of half-maximal effect. A general note: qHTS replaces the single test concentration by a dilution series.
Test [2] concerns the target Rap guanine nucleotide exchange factor 4 (Homo sapiens) (UniProt Q8WZA2). In words: Confirmatory qHTS for agonist of cAMP-regulated guanine nucleotide exchange factor 4 (EPAC2) (AID 1645884). For activation: % is set by controls: 0 for no effect and ±100 for the full control effect.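 Note: nucleotide exchange releases bodipy-GDP from Rap1 and this lowers its fluorescence; nearly all actives have a fitted effect of over 65% in size.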 Note: potency is the fitted concentration of half-maximal effect.
Test [3] has the same target. In words: Confirmatory qHTS for antagonist of cAMP-regulated guanine nucleotide exchange factor 4 (EPAC2) (AID 1645885). For activity change, negative = inhibition: % is set by controls: 0 for no effect and ±100 for the full control effect. Note: nearly all actives have a fitted effect of over 25% in size. Note: potency is the fitted concentration of half-maximal effect.
The target in test [4] is Rap guanine nucleotide exchange factor 3 (Homo sapiens) (UniProt O95398). In words: Counterscreen qHTS for antagonist of cAMP-regulated guanine nucleotide exchange factor 3 (EPAC1) (AID 1645888).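 Note: fluorescence loss as bound BODIPY-GDP is released from Rap1B; % of control where 0% means no effect.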 The gist of the method: (§1)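 Rap1B-BODIPY-GDP 250 nM + GDP 50 uM; cpds 7-pt, final 9.74 nM–152 uM (activator mode) or from 7.32 nM upwards (inhibitor mode); RT; FI 480/540 nm at 5 and 30 min, then ± cAMP, reread.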

For test [5] the target is unchanged. In words: Confirmatory qHTS for antagonist of cAMP-regulated guanine nucleotide exchange factor 3 (EPAC1) (AID 1645880). Note: nearly all actives have a fitted effect of over 55% in size. Note: potency is the fitted concentration of half-maximal effect. A digest of the protocol:
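Nucleotide exchange uses 100 nM EPAC1, 250 nM RAP1B-BODIPY-GDP and 50 uM GDP, with compounds in a concentration-titration series. After 5 min at room temperature, fluorescence (480 nm ex/540 nm em) is read every 5 min for 30 min. Data are normalized to control ATA and DMSO.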

The target is the same in test [6]. In words: Counterscreen qHTS for agonist of cAMP-regulated guanine nucleotide exchange factor 3 (EPAC1) (AID 1645889). For activation: % of control where 0% means no effect. Note: nearly all actives have a fitted effect of over 40% in size. Note: potency is the fitted concentration of half-maximal effect. A digest of the protocol:
as §1
In general terms: Counterscreens check selectivity or assay interference.

Test [7] deals with Cytochrome P450 3A4 (Homo sapiens) (UniProt P08684). In words: qHTS Assay for Activators of Cytochrome P450 3A4 (AID 885). Note: nearly all actives have a fitted effect of over 65% in size. The gist of the method: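 Quantitative HTS format: compounds preincubated with 20nM human CYP3A4 and Luciferin-PPXE substrate at KM, reaction started by NADPH regeneration, stopped after 60 min, luciferase luminescence read 20 min later.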
Test [8] in a line: Confirmation and Secondary Assay for Modulators of Hemoglobin Beta Chain Splicing at IVS2 654 locus (AID 910).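 Note: HeLa cells stably carrying EGFP split by mutant beta-globin IVS2-654 intron; per-well total GFP intensity by laser scanning cytometry after 2-day treatment; % of control where 0% means no effect.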 A digest of the protocol: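 Readout: per-well total peak green fluorescence (488 nm ex, 500–520 nm em) from objects 5–250 µm, reflecting correct splicing of an EGFP-654 reporter. Compounds were applied for 2 days at 37 °C to overnight-plated HeLa EGFP-654 cells; controls were DMSO and 500 nM IVS2-654 PNA.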

Test [9] is described as follows: Confirmation and Secondary Assay for Modulators of Hemoglobin Beta Chain Splicing at IVS2 705 locus (AID 930).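 Note: HeLa cells stably expressing the EGFP-705 splicing reporter; GFP fluorescence per well restored by corrected splicing of the IVS2-705 intron in EGFP; series mostly up to about 46 µM; % of control where 0% means no effect.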 A digest of the protocol:
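Assay measures total GFP intensity per well in HeLa EGFP-705 cells after 2 days with compound; mis-splicing normally truncates EGFP, so fluorescence indicates corrected splicing.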

Test [10] has as its target Ubiquitin carboxyl-terminal hydrolase 1 (Homo sapiens) (UniProt O94782). In words: Inhibitors of USP1/UAF1: Pilot qHTS (AID 504865). Note: potency is the fitted concentration of half-maximal effect; nearly all actives have a fitted effect of over 35% in size. The gist of the method:
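USP1/UAF1 complex at 1 nM preincubated 15 min at room temperature with compound, then Ub-Rho substrate added at 150 nM final. Fluorescence (480/540 nm) read kinetically in 50 mM HEPES pH 7.8, 0.5 mM EDTA, 1 mM TCEP, 0.1 mg/ml BSA, 0.01% Tween-20.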

In test [11] the target is Glutathione peroxidase 1 (Homo sapiens) (UniProt P07203). In words: Primary qHTS Assay for Inhibitors of Recombinant Selenoprotein Glutathione Peroxidase 1 (GPX1) (AID 1845191). Note: % is set by controls: 0 for no effect and ±100 for the full control effect; nearly all actives have a fitted effect of over 65% in size. A digest of the protocol: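 10 nM GPX1 + cpd, 30 min RT; start w/ 1 mM GSH, 0.5 mM cumene hydroperoxide, 0.5 mM NADPH, 100 nM GR, 0.01% BSA; buffer 50 mM Tris-HCl pH 7.5, 2 mM EDTA, 150 mM NaCl; Fl 340/450, 0 & 15 min.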

In test [12] the target is Cytochrome P450 3A4 (Homo sapiens) (UniProt P08684). In words: qHTS Assay for Inhibitors and Substrates of Cytochrome P450 3A4 (AID 884). Note: potency is the fitted concentration of half-maximal effect; nearly all actives have a fitted effect of over 50% in size. The gist of the method: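 20 nM human CYP3A4 with 25 uM Luciferin-PPXE (at KM) in 200 mM KPO4, preincubated 10 min with compound; NADPH regeneration started a 60 min RT reaction. Luciferin detected by luminescence, normalized to 57 uM ketoconazole as full inhibition.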

The target of test [13] is Tumor susceptibility gene 101 protein (Homo sapiens) (UniProt Q99816). In words: qHTS Assay for Iinhibitors of HIV-1 Budding by Blocking the Interaction of PTAP/TSG101: Hit Validation (AID 651600). Note: potency is the fitted concentration of half-maximal effect; nearly all actives have a fitted effect of over 70% in size. A digest of the protocol:
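Fluorescence polarization binding assay: Tsg101 binding domain (10 uM) mixed with compounds and FITC-labeled PTAP peptide (50 nM) in HEPES pH 7.5, 0.15 M NaCl, 0.01% Tween 20, EDTA, TCEP; 20 min at r.t.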

Each structure is given as a SMILES string. Values without a mark were called inactive. Records with an inconclusive call do not appear. Active and inactive are the calls of the source. Calls come from the whole dose curve; as a rule, active = well fitted curve in the direction sought with a large enough effect; inconclusive = small, poorly fitted or top-dose-only effect, or another doubt; inactive = no such curve, though single readings can be large; an effect the other way counts as inactive or inconclusive.

Cytochrome P450 3A4 (Homo sapiens), sequence (P08684 whole entry, looked up): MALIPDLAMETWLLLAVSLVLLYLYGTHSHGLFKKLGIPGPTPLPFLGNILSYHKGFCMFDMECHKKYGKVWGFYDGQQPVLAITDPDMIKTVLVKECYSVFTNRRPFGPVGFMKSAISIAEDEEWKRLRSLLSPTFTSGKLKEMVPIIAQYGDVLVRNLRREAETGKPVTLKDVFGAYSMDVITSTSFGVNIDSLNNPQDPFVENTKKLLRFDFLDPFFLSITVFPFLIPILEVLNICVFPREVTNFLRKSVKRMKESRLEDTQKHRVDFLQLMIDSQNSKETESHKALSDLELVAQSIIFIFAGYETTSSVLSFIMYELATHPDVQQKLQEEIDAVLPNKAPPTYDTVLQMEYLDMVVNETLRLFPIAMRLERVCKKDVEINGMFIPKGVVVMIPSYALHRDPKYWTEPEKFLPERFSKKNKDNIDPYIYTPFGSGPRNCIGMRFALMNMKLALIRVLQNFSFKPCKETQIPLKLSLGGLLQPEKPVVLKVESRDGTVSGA
Rap guanine nucleotide exchange factor 4 (Homo sapiens), sequence (Q8WZA2 whole entry, looked up): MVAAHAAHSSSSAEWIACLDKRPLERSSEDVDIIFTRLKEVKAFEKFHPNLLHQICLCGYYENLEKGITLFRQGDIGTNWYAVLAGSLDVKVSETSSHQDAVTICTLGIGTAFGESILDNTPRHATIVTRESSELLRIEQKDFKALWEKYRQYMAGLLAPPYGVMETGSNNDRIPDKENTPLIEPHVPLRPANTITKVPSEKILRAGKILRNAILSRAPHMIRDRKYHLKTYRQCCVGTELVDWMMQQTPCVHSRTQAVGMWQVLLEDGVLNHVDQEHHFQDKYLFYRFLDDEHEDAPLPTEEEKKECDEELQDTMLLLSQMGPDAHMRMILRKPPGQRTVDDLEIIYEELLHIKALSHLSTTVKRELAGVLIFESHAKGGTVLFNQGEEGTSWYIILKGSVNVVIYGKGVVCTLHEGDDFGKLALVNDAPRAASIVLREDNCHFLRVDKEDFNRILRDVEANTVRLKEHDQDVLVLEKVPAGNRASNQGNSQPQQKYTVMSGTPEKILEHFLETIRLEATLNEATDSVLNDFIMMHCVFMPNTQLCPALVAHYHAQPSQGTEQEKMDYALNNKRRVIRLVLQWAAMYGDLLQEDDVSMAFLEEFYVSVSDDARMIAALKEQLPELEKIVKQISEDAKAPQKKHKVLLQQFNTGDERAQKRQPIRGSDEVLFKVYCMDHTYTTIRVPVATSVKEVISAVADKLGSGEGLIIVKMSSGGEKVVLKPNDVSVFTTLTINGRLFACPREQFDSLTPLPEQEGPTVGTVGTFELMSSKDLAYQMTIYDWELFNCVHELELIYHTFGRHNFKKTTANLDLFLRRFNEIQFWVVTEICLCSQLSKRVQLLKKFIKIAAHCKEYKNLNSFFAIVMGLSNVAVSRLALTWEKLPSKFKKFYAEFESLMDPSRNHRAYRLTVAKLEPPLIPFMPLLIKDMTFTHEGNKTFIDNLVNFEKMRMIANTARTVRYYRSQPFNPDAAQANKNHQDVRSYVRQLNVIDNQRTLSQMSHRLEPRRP
Rap guanine nucleotide exchange factor 3 (Homo sapiens), sequence (O95398 whole entry, looked up): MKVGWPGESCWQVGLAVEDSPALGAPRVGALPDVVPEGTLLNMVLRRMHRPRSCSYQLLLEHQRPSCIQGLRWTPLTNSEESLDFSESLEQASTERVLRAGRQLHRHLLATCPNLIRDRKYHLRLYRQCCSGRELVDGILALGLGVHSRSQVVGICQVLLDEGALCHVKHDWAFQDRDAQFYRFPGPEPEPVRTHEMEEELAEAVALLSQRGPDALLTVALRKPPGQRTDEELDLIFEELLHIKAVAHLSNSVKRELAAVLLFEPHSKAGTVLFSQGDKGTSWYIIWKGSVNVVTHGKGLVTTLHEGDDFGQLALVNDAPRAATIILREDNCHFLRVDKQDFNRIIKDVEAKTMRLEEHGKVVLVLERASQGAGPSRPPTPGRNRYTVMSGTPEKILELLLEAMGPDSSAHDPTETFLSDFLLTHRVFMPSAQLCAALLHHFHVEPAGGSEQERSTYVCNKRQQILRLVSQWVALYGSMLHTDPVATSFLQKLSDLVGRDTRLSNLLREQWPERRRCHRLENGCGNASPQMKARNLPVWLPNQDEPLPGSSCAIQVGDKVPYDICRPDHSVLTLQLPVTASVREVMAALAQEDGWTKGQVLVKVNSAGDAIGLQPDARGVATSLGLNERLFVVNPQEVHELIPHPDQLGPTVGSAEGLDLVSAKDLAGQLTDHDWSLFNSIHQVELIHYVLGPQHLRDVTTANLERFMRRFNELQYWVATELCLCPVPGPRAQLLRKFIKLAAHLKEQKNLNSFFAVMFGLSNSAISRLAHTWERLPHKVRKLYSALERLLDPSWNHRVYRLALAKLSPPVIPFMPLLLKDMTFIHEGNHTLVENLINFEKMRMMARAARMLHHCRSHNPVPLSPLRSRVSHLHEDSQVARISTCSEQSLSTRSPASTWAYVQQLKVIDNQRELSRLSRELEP
Glutathione peroxidase 1 (Homo sapiens), sequence (P07203 whole entry, looked up): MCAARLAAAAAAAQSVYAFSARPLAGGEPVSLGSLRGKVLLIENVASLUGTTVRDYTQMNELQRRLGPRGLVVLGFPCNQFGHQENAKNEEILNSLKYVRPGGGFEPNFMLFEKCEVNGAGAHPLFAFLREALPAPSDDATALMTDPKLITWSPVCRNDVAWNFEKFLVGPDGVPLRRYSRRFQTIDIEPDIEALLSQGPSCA
Tumor susceptibility gene 101 protein (Homo sapiens), sequence (Q99816 whole entry, looked up, the tested form may be a part): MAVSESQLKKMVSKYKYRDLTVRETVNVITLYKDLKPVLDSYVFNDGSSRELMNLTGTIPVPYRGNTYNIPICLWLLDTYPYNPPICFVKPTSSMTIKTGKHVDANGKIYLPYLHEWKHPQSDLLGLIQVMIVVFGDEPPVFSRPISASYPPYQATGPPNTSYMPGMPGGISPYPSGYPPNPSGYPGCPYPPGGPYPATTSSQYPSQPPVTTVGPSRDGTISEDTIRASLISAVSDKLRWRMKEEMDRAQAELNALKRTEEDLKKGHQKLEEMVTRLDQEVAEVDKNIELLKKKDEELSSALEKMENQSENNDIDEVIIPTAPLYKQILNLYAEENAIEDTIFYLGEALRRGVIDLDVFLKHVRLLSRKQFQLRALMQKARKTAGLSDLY
Ubiquitin carboxyl-terminal hydrolase 1 (Homo sapiens), sequence (O94782 whole entry, looked up): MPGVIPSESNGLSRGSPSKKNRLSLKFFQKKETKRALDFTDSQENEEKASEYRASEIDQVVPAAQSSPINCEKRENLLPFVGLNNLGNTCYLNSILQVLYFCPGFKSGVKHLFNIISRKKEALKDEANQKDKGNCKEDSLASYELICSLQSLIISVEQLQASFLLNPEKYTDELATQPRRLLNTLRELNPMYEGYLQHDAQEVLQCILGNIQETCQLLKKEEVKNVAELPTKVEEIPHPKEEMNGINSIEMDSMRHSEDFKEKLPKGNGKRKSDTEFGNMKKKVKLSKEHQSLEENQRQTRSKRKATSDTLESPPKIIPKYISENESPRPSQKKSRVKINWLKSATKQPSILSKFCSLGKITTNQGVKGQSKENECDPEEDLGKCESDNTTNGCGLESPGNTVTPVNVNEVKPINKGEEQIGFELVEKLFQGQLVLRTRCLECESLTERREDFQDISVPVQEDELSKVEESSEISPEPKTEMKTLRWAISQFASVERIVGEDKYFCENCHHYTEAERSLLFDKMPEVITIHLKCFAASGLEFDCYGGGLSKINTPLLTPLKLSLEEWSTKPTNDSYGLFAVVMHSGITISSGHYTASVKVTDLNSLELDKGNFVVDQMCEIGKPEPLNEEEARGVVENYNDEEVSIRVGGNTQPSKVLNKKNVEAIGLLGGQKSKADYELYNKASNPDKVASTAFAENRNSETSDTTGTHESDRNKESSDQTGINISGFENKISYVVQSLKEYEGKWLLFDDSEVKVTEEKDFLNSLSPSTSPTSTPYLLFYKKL

As to `Cc1cc(/C=C2\C(=O)NC(=O)N(c3ccc(Cl)cc3)C2=O)c(C)n1-c1sc2c(c1C#N)CCCC2`, the Potency result in test [1] is “inactive”. The activation in test [2] was 3.87% [at 17.1 µM, percent relative to cAMP agonist control]. In addition, the activity change, negative = inhibition in [3] was -14.9% [at 12.7 µM]; in test [4] it was -13.5% [at 30.8 µM].
In the case of `O=c1[nH]c(=O)n(-c2cccc(F)c2)c(O)c1/C=C1\C=Nc2ccccc21`, the Potency result in [5], in test [2], in test [3] and in [6] was “inactive” in each case. Also, in test [4], the result was inactive.
For `Cn1cccc1/C=C1\C(=O)NC(=O)N(Cc2ccccc2)C1=O`, the Potency entry in test [1], in test [2] and in test [3] was “inactive” in each case. In addition, in [4], the outcome was inactive.
For the molecule `CC(C)C/C(=N/O)c1cn(C)c2ccccc12`, the Potency entry in [5], in [1], in test [2] and in test [6] was “inactive” in each case. In [4], the call was inactive.
Turning to `COP(=O)(/C=C(\Cl)c1ccccc1)/C=C(\Cl)c1ccccc1`, the Potency entry in [1], in test [2] and in test [3] was “inactive” in each case. Further, the outcome in test [4] was inactive.
Take `Cc1ccc(OCCn2cccc2/C=C2/C(=O)NC(=O)N(Cc3ccco3)C2=O)cc1`: the Potency result in [1], in test [2] and in test [3] was “inactive” throughout. In addition, in [4], the outcome was inactive.
For the molecule `COC(=O)N1C(c2ccccc2)C1c1ccccc1` (configuration not stated), the Potency entry in test [5] and in test [1] was “inactive” throughout. Besides, the activation in test [2] was 10.2% [at 17.1 µM, percent relative to cAMP agonist control]. For the same molecule, the activity change, negative = inhibition in test [4] was 4.2% [at 30.8 µM].
For the molecule `O=[N+]([O-])c1ccc(N2CCCCCC2)c2nonc12`, the Potency entry in test [5] and in [3] was “inactive” in each case. Moreover, the Potency in [2] was 100 µM (active). For the same molecule, in [4], the molecule was called inactive.
As to `Cn1ncnc2c(=O)n(C)c(=O)nc1-2`, the Potency entry in test [1], in test [2] and in [3] was “inactive” in each case. Moreover, the result in test [4] was inactive.
`CC(C)=CCCC1(C)C=Cc2c(O)c3c(c(CC=C(C)C)c2O1)OC12C(=CC4CC1C(C)(C)OC2(C/C=C(/C)C(=O)O)C4=O)C3=O` (configuration not stated): the Potency result in test [7], in [8], in test [9], in test [1], in test [2] and in test [11] was “inactive” each time. The Potency in [10] was 20 µM (active); in test [5], 19.8 µM (active).
In the case of `COc1ccc(-n2nnnc2C(c2ccccc2OC(F)(F)F)N2CCC(n3c(=O)[nH]c4ccccc43)CC2)cc1` (configuration not stated), the Potency entry in test [1] is “inactive”. In addition, the activation in [2] is 2.83% [at 17.1 µM, percent relative to cAMP agonist control]. Moreover, in test [3], the activity change, negative = inhibition is -5.88% [at 12.7 µM].
For the molecule `Oc1c(Cl)cccc1Cc1cc(Cl)cc(Cl)c1O`, the Potency result in test [1], in test [2] and in test [3] was “inactive” each time. In addition, the outcome in test [4] was inactive.
Take `CCOC(=O)[C@]12Cc3ccccc3[C@H]1N(C(C)C)C(=O)c1cc(OC)ccc12`: the Potency result in test [1] is “inactive”. In addition, the activation in [2] is 1.3% [at 17.1 µM, percent relative to cAMP agonist control]. Moreover, the results for the activity change, negative = inhibition in test [3] and in [4] were -28.9% [at 12.7 µM] and -13.8% [at 30.8 µM], respectively.
With `CCN1/C(=C/C=C/C2=[N+](CC)c3ccccc3C2(C)C)C(C)(C)c2ccccc21`, the Potency in [1] is 56.2 µM (active); in [2] it was 100 µM (active). In addition, in test [3], the Potency result is “inactive”. For the same molecule, the molecule was classed as inactive in [4].
With `CCCCCC1C(=O)O[C@H](C)[C@@H](NC(=O)c2cccc(NC=O)c2O)C(=O)OC(C)C1OC(=O)CC(C)C` (some centres not stated), the Potency in test [12] is 7.94 µM (active). For the same molecule, the Potency result in [7], in test [9], in test [5], in test [1] and in test [2] was “inactive” throughout.
Turning to `CCOC(=O)[C@]12Cc3cc(OC)ccc3[C@H]1N(Cc1ccccc1)C(=O)c1ccccc12`, the Potency entry in [1] and in test [2] was “inactive” throughout. Also, the Potency in test [3] is 19 µM (active). Moreover, in test [4], the result was inactive.
Turning to `Cc1cc(C=C2C(=O)NC(=S)NC2=O)c(C)n1C1CCCC1`, the Potency result in test [1], in test [2] and in test [3] was “inactive” in each case. Further, the molecule was called inactive in [4].
In the case of `O=c1nc(/C=C/c2ccc(Cl)cc2Cl)cc(C(F)(F)F)[nH]1`, the Potency result in test [1] was “inactive”. Also, in [2], the activation was -2.31% [at 17.1 µM, percent relative to cAMP agonist control]. The activity change, negative = inhibition in [3] was -10% [at 12.7 µM].
`Nc1ccc2ccc3cccc[n+]3c2c1`: the results for the Potency in test [13], in [2] and in test [6] were 4.11 µM (active), 100 µM (active) and 39.8 µM (active), respectively. Besides, the Potency entry in [5] and in [3] was “inactive” in each case.
On to `COc1ccc(N2C(=O)/C(=C/C=C/c3ccccc3[N+](=O)[O-])C(=O)NC2=S)cc1`, for which the Potency entry in [1] is “inactive”. Besides, in test [2], the activation was 17.4% [at 17.1 µM, percent relative to cAMP agonist control]. The activity change, negative = inhibition was 0.334% [at 12.7 µM] in test [3] and 15.6% [at 30.8 µM] in test [4].
Take `CC(C)CCn1c(=O)c(C(=O)Nc2ccccc2S(N)(=O)=O)c(O)c2ccccc21`: the Potency in test [5] was 75.7 µM (active). In addition, the Potency result in test [1] and in test [2] was “inactive” each time. In addition, the call in test [4] was inactive.
Regarding `Cc1cccc(-c2nc(CN3C(=O)CN=C(c4ccccc4)c4ccccc43)c(C)o2)c1`, the Potency entry in [1] and in test [2] was “inactive” throughout. Moreover, the activity change, negative = inhibition in [3] is 48.3% [at 12.7 µM].
Take `O=c1[nH]c(O)c(C=Nc2ccccc2Sc2ccccc2)c(=O)[nH]1`: the Potency result in [1], in [2] and in [3] was “inactive” in each case. The molecule was called inactive in test [4].
Take `CCOC(=O)[C@]12Cc3ccccc3[C@H]1N(Cc1ccccc1)C(=O)c1cc(OC)ccc12`: the Potency result in [5] and in test [1] was “inactive” each time. Besides, the activation in [2] was -5.98% [at 17.1 µM, percent relative to cAMP agonist control]; in test [6], 20.9% [at 30.8 µM]. For the same molecule, in [4], the activity change, negative = inhibition is 2.15% [at 30.8 µM].
Turning to `CCOC(=O)[C@]12Cc3cc(C)ccc3[C@H]1N(C1CCCCC1)C(=O)c1ccccc12`, the Potency entry in test [1] is “inactive”. Moreover, the activation in test [2] is 4.83% [at 17.1 µM, percent relative to cAMP agonist control]. Further, the activity change, negative = inhibition in [3] is -27.9% [at 12.7 µM].
For the molecule `Cn1cccc1/C=C1/C(=O)NC(=O)N(Cc2ccccc2)C1=O`, the Potency entry in test [1], in [2] and in test [3] was “inactive” throughout. Moreover, the call in test [4] was inactive.
Turning to `CCN(CC)c1ccc(N=Cc2c(O)n(CCc3ccc(OC)c(OC)c3)c(=O)[nH]c2=O)cc1`, the Potency result in [5] is “inactive”. For the same molecule, the activity change, negative = inhibition in [3] was -5.1% [at 12.7 µM]; in [4] it was -17.1% [at 30.8 µM].
For the molecule `O=c1[nH]c(=S)n(-c2ccc(Cl)cc2)c(O)c1C=Nc1ccc(N2CCOCC2)cc1`, the Potency result in test [5], in test [2] and in test [3] was “inactive” in each case. In [4], the molecule was called inactive.
